Source: PubChem BioAssay
A number with no mark means an inactive call. For some assays here: Measured potencies and affinities stand elsewhere. The source made the active and inactive calls. Unless noted, no rule for the calls is given here.

Columns and labels:
[1] = antimalarial activity against Dd2 strain (AID 2302;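 active = growth inhibition above 50% at the single 2 µM test dose, taken to imply half-maximal potency below 2 µM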;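 also: 0% = DMSO untreated growth and 100% = chloroquine plus artemisinin killed control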); details: P. falciparum Dd2 in RBCs, LDH growth readout, 72 h; at 2 µM; active compounds read high
[2] = HepG2 cytotoxicity, primary screen, cytotoxicity control for P. falciparum antimalarial project, cell-based, ATP luminescence (AID 2303;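 active = inhibition above 50%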;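 also: 0% = DMSO wells and 100% = digitonin-killed cells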); details: HepG2 viability, 24-48 h, at 10 µM, active compounds read high
[3] = molecular target: L-lactate dehydrogenase (Plasmodium falciparum (isolate CDC / Honduras)) (UniProt Q27743); assay: PfLDH activity inhibition – cell lysate, 3D7 strain, counter-screen for P. falciparum growth inhibition project (AID 2304);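 also: 0% = vehicle and 100% = reference inhibitor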; details: P. falciparum 3D7 crude extract, LDH APAD/NBT absorbance; at 2 µM; active compounds read high
Sequence of L-lactate dehydrogenase (Plasmodium falciparum (isolate CDC / Honduras)) (Q27743 whole entry, looked up): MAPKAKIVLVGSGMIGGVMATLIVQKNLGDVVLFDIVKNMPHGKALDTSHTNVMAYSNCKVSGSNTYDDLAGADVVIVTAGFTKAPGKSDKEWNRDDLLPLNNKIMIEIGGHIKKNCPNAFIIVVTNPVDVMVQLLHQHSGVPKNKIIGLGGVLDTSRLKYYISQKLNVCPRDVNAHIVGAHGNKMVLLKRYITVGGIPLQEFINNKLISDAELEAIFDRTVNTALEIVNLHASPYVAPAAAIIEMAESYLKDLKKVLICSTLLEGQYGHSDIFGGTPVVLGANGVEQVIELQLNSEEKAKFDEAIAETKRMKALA

[4] = inhibition of 3D7 malaria parasite growth – strain 3D7 (AID 2306);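 also: 0% = DMSO wells and 100% = chloroquine plus artemisinin control wells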; details: P. falciparum 3D7 erythrocytic growth, LDH absorbance, 72 h; at 2 µM; active compounds read high
[5] = molecular target: Calcium-dependent protein kinase 1 (Plasmodium falciparum (isolate 3D7)) (UniProt P62344); assay: PfCDPK1 kinase inhibitors, biochemical, TCAMS library (AID 1159585; cut-off not given, nearly all actives have IC50 up to about 0.98 µM;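 also: inhibitors leave more ATP so luminescence rises with inhibition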); details: recombinant PfCDPK1, Kinase-Glo ATP depletion luminescence
Sequence of Calcium-dependent protein kinase 1 (Plasmodium falciparum (isolate 3D7)) (P62344 whole entry, looked up): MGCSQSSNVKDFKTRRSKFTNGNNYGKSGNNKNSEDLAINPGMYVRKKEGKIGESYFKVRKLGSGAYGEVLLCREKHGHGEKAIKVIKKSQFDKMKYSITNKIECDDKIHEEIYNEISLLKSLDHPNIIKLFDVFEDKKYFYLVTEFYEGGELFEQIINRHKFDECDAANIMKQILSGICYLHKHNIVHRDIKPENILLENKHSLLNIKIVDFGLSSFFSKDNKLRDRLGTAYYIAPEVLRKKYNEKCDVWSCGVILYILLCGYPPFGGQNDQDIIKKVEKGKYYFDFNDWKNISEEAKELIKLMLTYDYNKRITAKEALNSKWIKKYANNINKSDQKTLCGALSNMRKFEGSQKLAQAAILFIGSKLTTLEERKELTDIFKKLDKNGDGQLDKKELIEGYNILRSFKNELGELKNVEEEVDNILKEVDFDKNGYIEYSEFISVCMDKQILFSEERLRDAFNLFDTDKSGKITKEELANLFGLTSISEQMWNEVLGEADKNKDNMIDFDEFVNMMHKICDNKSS

[6] = molecular target: Plasmodium falciparum protein kinase 6 (PK6, PF3D7_1337100) (UniProt Q8IDW1); assay: PfPK6 kinase inhibitors, biochemical, TCAMS library (AID 1159586); details: recombinant PfPK6, Kinase-Glo ATP depletion luminescence
Sequence of Plasmodium falciparum protein kinase 6 (PK6, PF3D7_1337100) (Q8IDW1 1-305): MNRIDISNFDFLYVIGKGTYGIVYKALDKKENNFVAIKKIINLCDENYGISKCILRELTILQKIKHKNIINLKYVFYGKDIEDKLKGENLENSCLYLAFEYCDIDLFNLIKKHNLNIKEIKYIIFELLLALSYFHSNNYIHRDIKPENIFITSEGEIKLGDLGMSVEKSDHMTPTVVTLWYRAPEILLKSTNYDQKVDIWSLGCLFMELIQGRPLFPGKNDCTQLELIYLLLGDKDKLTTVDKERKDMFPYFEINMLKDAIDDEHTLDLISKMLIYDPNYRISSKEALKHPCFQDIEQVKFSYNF

[7] = molecular target: Protein kinase 7 (PK7), Plasmodium falciparum 3D7 (PF3D7_0213400) (UniProt Q7YTF7); assay: inhibition of Plasmodium PK7 catalytic activity – biochemical, TCAMS antimalarial set, Kinase-Glo luminescence (AID 1159587); details: recombinant PfPK7, Kinase-Glo ATP depletion luminescence
Sequence of Protein kinase 7 (PK7), Plasmodium falciparum 3D7 (PF3D7_0213400) (Q7YTF7 1-343): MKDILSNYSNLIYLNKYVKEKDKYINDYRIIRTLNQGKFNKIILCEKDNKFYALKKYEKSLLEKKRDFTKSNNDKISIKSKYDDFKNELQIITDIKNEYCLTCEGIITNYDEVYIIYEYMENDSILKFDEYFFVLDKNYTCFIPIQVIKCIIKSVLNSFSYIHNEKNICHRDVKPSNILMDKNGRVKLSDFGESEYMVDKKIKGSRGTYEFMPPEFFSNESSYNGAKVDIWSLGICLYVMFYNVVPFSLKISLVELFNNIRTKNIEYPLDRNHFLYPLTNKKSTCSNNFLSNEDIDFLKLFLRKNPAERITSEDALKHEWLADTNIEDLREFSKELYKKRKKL

[8] = molecular target: Calcium-dependent protein kinase 4 (Plasmodium falciparum (isolate 3D7)) (UniProt Q8IBS5); assay: PfCDPK4 kinase inhibitors, biochemical, TCAMS library (AID 1159588; cut-off not given, nearly all actives have IC50 up to about 0.91 µM); details: recombinant PfCDPK4, Kinase-Glo ATP depletion luminescence
Sequence of Calcium-dependent protein kinase 4 (Plasmodium falciparum (isolate 3D7)) (Q8IBS5 whole entry, looked up): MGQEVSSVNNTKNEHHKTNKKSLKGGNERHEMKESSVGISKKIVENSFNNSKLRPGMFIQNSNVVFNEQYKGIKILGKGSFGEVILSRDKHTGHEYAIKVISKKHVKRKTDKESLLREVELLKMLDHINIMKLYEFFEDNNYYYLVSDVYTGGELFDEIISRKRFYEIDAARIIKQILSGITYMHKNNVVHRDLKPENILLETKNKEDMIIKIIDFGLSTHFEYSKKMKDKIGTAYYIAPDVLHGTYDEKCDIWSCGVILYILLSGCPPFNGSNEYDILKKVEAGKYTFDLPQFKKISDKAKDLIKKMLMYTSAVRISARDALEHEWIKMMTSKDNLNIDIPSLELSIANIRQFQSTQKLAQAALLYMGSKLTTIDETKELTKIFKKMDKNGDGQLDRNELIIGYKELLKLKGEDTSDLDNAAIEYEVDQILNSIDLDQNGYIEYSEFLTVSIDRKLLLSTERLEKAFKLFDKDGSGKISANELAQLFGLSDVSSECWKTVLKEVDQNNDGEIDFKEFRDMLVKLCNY

| SMILES | growth inhibition [1] | inhibition [2] | inhibition [3] [%] | growth inhibition [4] | outcome [5] | outcome [6] | outcome [7] | outcome [8] |
| --- | --- | --- | --- | --- | --- | --- | --- | --- |
| Oc1ccc2[nH]c(-c3cccc(F)c3)nc2c1CN1CCCC1 | 47% | 0% | 5 | 100% (active) | inactive | inactive | inactive | inactive |
| COc1ccc(C2CCN(CCCCNC(=O)c3ccc(NC(=O)c4ccc(Cl)cc4)cc3)CC2)c(OC)c1 | 95% (active) | 32% | 0 | 101% (active) | inactive | inactive | inactive | inactive |
| CCCCCCC(C)c1cc(OCCN(CC)CC)c2c(c1)OC(C)(C)C=C2c1ccncc1 (stereo not given) | 71% (active) | 14% | -1 | 90% (active) | inactive | inactive | inactive | inactive |
| O=C(COc1ccccc1)NC1CCN(c2ccnc3cc(Cl)ccc23)C1 (stereo not given) | 35% | 22% | -5 | 101% (active) | inactive | inactive | inactive | inactive |
| O=C(Nc1cccc(-c2ccc(CN3CCCC3)cc2)c1)c1cccc(Cl)c1 | 61% (active) | 32% | -3 | 100% (active) | inactive | inactive | inactive | inactive |
| CC(C)(C)c1ccc2nc(-c3ccc(/C=C/C(=O)NC4CCN(Cc5ccccc5)CC4)cc3)[nH]c2c1 | 96% (active) | 45% | -2 | 101% (active) | inactive | inactive | inactive | inactive |
| Cc1cccc2[nH]c(-c3ccc(-c4cccc(CNCc5cnn(-c6ccccc6)n5)c4)s3)nc12 | 58% (active) | 40% | -1 | 98% (active) | inactive | inactive | inactive | inactive |
| Cc1cccc2[nH]c(-c3cccc(-c4cccc(NC(=O)CC5NC(=O)c6ccccc65)c4)c3)nc12 (stereo not given) | 49% | 8% | -1 | 92% (active) | inactive | inactive | inactive | inactive |
| NC1CCN(CCc2ccc(NS(=O)(=O)c3ccc(-c4ccccc4)cc3)cc2)CC1 | 19% | 17% | 0 | 100% (active) | inactive | inactive | inactive | inactive |
| COc1ccc(-c2ccc(NC(=O)c3ccc(C#N)cc3)cc2)cc1CNC(C)C | 38% | 19% | -3 | 100% (active) | inactive | inactive | inactive | inactive |
| COc1ccc2nccc(N(C)CC3(O)CCN(CCc4ccc5c(c4)NC(=O)CS5)CC3)c2n1 | 67% (active) | 10% | 1 | 91% (active) | inactive | inactive | inactive | inactive |
| Nc1nc(-c2ccccn2)nc(-n2nc(-c3cccc(C(F)(F)F)c3)cc2N)n1 | 74% (active) | 14% | -5 | 87% (active) | inactive | inactive | inactive | inactive |
| O=C(Nc1cccc(-c2ccc(-c3nc4ccc(C(F)(F)F)cc4[nH]3)cc2)c1)c1ccncc1 | 90% (active) | 79% (active) | -1 | 100% (active) | inactive | inactive | inactive | inactive |
| N#Cc1cccc(NC(=O)Nc2ccc(-c3ccc(-c4nc5ccc(C(F)(F)F)cc5[nH]4)cc3)cc2)c1 | 100% (active) | 51% (active) | -2 | 102% (active) | inactive | inactive | inactive | inactive |
| Cc1ccccc1C1CCN(C2CCC(NC(=O)/C=C/c3ccc(C(F)(F)F)cc3)CC2)CC1 (stereo not given) | 19% | 64% (active) | -3 | 95% (active) | inactive | inactive | inactive | inactive |
| Cc1ccc(NC(=O)Cc2noc(CC3CCCN3C(=O)N[C@@H](C)c3ccccc3)n2)cc1 (stereo not given in full) | 90% (active) | 1% | -1 | 95% (active) | inactive | inactive | inactive | inactive |
| CCCN(CCC)c1nn2c(=O)c(C(=O)N3CCN(Cc4ccccc4)CC3)cnc2s1 | 89% (active) | -22% | -2 | 84% (active) | inactive | inactive | inactive | inactive |
| N#CCCn1nc(-c2ccc(Cl)cc2)c2c(c1=O)CCCC2 | 32% | 0% | -1 | 94% (active) | inactive | inactive | inactive | inactive |
| Cc1nc2nc(N)nc(N)c2c(C)c1Cc1ccccc1I | -5% | 63% (active) | 5 | 96% (active) | inactive | inactive | inactive | inactive |
| COc1ccc(-c2cccc(NC(=O)c3cccc(F)c3)c2)cc1CN1CCCN(C)CC1 | 78% (active) | 42% | 0 | 101% (active) | inactive | inactive | inactive | inactive |

| SMILES | growth inhibition [1] | inhibition [2] | inhibition [3] [%] | growth inhibition [4] | outcome [5] | outcome [6] | outcome [7] | outcome [8] |
| --- | --- | --- | --- | --- | --- | --- | --- | --- |
| COc1ccc2nc(C)cc(Nc3ccc(Cl)cc3)c2c1 | 3% | 10% | -2 | 89% (active) | inactive | inactive | inactive | inactive |
| Cc1[nH]c(C)c(-c2ccc(OCCCCSc3ccncc3)cc2)c(=O)c1Br | 97% (active) | -3% | -2 | 97% (active) | inactive | inactive | inactive | inactive |
| Cc1ccc2nc(C)n(C3CCN(C(=O)C4(c5ccccc5)CC4)CC3)c2c1 | 83% (active) | 8% | 7 | 100% (active) | inactive | inactive | inactive | inactive |
| CCCn1c(SCC(=O)Nc2cc(Cl)ccc2Cl)n[nH]c1=O | 53% (active) | -5% | -2 | 88% (active) | inactive | inactive | inactive | inactive |
| Cc1cccc2[nH]c(-c3cccc(-c4cccc(C(=O)NCc5nccn5C)c4)c3)nc12 | 50% (active) | 22% | 8 | 99% (active) | inactive | inactive | inactive | inactive |
| CN1CCN(CCCN(Cc2ccc(-c3ccc(CNCCc4ccccc4)cc3)cc2)C(=O)c2cccs2)CC1 | 78% (active) | 32% | 3 | 98% (active) | inactive | inactive | inactive | inactive |
| CNc1ccc(CNCc2cccc(-c3ccc(-c4nc5ccccc5[nH]4)s3)c2)cc1 | 77% (active) | 15% | -3 | 100% (active) | inactive | inactive | inactive | inactive |
| Cc1ccccc1C1CCN(C2CCC(NC(=O)/C=C/c3cc(C(F)(F)F)ccc3F)CC2)CC1 (stereo not given) | 45% | 56% (active) | -2 | 100% (active) | inactive | inactive | inactive | inactive |
| Fc1ccc2nc(-c3cccc(-c4ccc(CN5CCC(CCN6CCCCC6)CC5)cc4)c3)[nH]c2c1 | 100% (active) | 91% (active) | -2 | 101% (active) | inactive | inactive | inactive | inactive |
| CC(C)CCN=C(N)Nc1ccc(OCCCOc2ccc(NC(N)=NCCC(C)C)cc2)cc1 | 95% (active) | 0% | -3 | 100% (active) | inactive | inactive | inactive | inactive |
| Nc1c2c(nc3ccc(NC(=O)CCCCCc4ccccc4)cc13)CCCC2 | 36% | 32% | 4 | 102% (active) | inactive | inactive | inactive | inactive |
| COC(=O)c1cc(OC)c(OC)cc1NC(=O)NC12CC3CC(CC(C3)C1)C2 | 3% | 6% | 6 | 94% (active) | inactive | inactive | inactive | inactive |
| COC(=O)c1sc(-c2ccc(Cl)cc2)cc1N(CCCN1CCC(N2CCCCC2)CC1)S(=O)(=O)c1ccc(C)cc1 | 86% (active) | 25% | -2 | 103% (active) | inactive | inactive | inactive | inactive |
| CN(C1CCC(NC(=O)/C=C/c2ccccc2)CC1)C1CC2(CCN(C(=O)OC(C)(C)C)CC2)c2ccccc21 (stereo not given) | 95% (active) | 16% | 5 | 95% (active) | inactive | inactive | inactive | inactive |
| CCn1c(Sc2ccc(C#N)c([N+](=O)[O-])c2)nnc1-c1cc(OC)cc(OC)c1 | 82% (active) | 7% | -2 | 93% (active) | inactive | inactive | inactive | inactive |
| COc1ccc2c(NN=Cc3ccc(Cl)cc3)ccnc2c1 | 100% (active) | 8% | 5 | 101% (active) | inactive | inactive | inactive | inactive |
| CN(/N=C/c1ccc(Cl)cc1)c1nc(NCCc2ccc(O)cc2)nc(N2CCNCC2)n1 | 97% (active) | 10% | 4 | 101% (active) | inactive | inactive | inactive | inactive |
| NC(N)=Nc1nc(-c2cccc(NC(=O)NCc3ccc(OC(F)(F)F)cc3)c2)cs1 | 26% | -3% | 4 | 100% (active) | inactive | inactive | inactive | inactive |
| Cc1nc2ccc(NC(=O)Nc3ccnc4ccc(C(F)(F)F)cc34)cc2o1 | 24% | 20% | -7 | 89% (active) | inactive | inactive | inactive | inactive |
| c1ncc(CCNc2nc(Nc3ccc4c(c3)OCO4)nc(NC3CCCC3)n2)[nH]1 | -3% | -1% | -2 | 80% (active) | inactive | inactive | inactive | inactive |
